For part of these data: Results with a measured potency or affinity are listed apart.
What was measured:
Design in all cases: scale not given: direction of the effect not stated beside the values
[1] = target: Protein translocase subunit SecA (Escherichia coli (strain K12)) (UniProt P10408); experiment: Assay to Identify E. coli SecA ATPase Inhibitors; type: functional; settings: 30 µM
[2] = target: T1, Ubiquitin-activating enzyme e1, putative (Leishmania donovani (strain BPK282A1)) (UniProt E9BSI1); experiment: Leishmania donovani Ubiquitin Activating Enzyme (LdE1); type: functional; settings: 30 µM
T1 sequence (whole entry): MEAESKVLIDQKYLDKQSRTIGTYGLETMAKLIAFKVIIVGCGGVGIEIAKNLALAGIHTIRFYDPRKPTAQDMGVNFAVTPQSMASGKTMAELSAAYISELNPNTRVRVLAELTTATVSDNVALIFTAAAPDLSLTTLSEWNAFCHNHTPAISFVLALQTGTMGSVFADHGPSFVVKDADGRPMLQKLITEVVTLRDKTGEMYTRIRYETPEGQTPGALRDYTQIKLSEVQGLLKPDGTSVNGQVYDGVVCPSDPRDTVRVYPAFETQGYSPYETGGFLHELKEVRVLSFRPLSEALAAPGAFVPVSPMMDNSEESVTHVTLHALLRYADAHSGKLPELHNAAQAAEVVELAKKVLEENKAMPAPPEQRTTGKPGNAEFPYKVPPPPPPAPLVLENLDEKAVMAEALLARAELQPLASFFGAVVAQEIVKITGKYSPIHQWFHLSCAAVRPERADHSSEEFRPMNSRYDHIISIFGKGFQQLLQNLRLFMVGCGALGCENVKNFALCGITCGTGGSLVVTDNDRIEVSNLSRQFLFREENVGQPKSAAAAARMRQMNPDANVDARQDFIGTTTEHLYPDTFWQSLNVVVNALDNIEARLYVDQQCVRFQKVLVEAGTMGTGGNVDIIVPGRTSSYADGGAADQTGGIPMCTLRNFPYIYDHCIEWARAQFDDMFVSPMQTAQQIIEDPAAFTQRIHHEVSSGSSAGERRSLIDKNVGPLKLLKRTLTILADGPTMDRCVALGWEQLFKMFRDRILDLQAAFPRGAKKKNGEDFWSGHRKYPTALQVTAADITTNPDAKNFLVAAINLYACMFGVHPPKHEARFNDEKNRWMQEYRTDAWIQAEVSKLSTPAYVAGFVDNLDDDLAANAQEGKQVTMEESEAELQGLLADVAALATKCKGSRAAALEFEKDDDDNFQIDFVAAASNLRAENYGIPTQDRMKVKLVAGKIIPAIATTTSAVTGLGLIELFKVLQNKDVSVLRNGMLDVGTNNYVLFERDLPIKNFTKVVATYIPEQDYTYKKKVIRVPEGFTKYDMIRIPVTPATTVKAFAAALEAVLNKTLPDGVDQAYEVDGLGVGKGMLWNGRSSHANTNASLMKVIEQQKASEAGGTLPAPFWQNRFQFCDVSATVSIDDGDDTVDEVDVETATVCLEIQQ

[3] = target: AMP-activated protein kinase, AMPK (Homo sapiens) (UniProt P54646+O43741+P54619+Q9UGJ0+Q9Y478+Q13131+Q9UGI9); experiment: AMP-dependent Kinase enzyme assay. An in vitro enzyme assay that detects ADP turnover that is directly proportional to AMPK activity. This uses naive AMPK that is activated during the assay with MK-8722; type: functional; settings: 30 µM
[4] = target: Sialic acid-binding Ig-like lectin 9 (Homo sapiens) (UniProt Q9Y336); experiment: Hs-Siglec9 ALPHAscreen SOP 20170721; settings: 10 µM
Chain of Sialic acid-binding Ig-like lectin 9 (Homo sapiens) (Q9Y336 whole entry): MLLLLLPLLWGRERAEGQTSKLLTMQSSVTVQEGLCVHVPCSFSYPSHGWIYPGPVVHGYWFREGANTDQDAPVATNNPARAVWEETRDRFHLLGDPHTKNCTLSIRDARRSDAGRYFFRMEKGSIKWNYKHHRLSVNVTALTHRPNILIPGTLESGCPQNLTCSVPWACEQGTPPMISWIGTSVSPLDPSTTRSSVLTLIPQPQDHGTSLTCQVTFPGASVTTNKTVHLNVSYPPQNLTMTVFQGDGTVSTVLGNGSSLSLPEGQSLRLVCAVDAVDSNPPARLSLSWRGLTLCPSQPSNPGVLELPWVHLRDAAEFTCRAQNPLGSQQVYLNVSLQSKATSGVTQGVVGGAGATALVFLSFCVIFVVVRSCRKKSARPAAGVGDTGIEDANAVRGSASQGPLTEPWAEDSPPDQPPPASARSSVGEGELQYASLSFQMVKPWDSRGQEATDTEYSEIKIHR

Trypanosoma cruzi = experiment: Trypanosoma cruzi phosphomannomutase and mannose-1-phosphate guanylyltransferase assay; type: functional; settings: 10 µM
[5] = target: T2, Arginase-2, mitochondrial (Homo sapiens) (UniProt P78540); experiment: in vitro enzyme assay to detect the production of urea directly proportional to the activity of Arginase II; type: functional; settings: 33.3 µM; further: in the data most compounds retested in dose-response had high values
T2 sequence (whole entry): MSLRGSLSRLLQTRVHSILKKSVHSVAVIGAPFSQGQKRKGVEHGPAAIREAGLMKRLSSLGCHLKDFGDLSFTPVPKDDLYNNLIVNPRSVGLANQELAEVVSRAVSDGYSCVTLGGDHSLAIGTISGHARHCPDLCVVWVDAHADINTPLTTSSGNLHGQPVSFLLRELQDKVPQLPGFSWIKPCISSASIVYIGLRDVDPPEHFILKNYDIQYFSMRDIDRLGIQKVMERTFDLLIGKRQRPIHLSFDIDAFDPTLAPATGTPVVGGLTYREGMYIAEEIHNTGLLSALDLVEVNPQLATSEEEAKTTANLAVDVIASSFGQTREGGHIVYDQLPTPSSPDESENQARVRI

[6] = target: T3, Proteasome subunit beta (Trypanosoma cruzi) (UniProt O96673); experiment: Trypanosoma cruzi proteasome chymotrypsin-like activity (TcProtChymo) assay.; further: in the data most compounds retested in dose-response had high values; type: functional; settings: 9.37 µM
T3 sequence (whole entry): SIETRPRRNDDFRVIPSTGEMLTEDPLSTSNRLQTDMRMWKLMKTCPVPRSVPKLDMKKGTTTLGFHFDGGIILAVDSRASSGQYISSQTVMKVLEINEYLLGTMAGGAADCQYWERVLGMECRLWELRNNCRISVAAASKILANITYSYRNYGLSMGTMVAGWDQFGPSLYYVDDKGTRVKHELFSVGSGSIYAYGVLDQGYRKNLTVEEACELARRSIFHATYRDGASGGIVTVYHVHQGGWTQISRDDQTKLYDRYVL

Homo sapiens = organism: Homo sapiens; experiment: To identify inhibition of the IFN signalling (Jak-Stat) pathway via expression of an eGFP reporter gene under the control of an IFN-stimulated response element (ISRE) containing MxA promoter.; type: functional; settings: 30 µM
[7] = target: T4, Tyrosyl-tRNA synthetase, putative (Trypanosoma cruzi (strain CL Brener)) (UniProt Q4DSP6); experiment: Trypanosoma cruzi tyrosyl tRNA synthetase (TcYRS) _High Tyrosine SOP; type: functional; settings: 30 µM; further: in the data most compounds retested in dose-response had high values
T4 sequence (whole entry): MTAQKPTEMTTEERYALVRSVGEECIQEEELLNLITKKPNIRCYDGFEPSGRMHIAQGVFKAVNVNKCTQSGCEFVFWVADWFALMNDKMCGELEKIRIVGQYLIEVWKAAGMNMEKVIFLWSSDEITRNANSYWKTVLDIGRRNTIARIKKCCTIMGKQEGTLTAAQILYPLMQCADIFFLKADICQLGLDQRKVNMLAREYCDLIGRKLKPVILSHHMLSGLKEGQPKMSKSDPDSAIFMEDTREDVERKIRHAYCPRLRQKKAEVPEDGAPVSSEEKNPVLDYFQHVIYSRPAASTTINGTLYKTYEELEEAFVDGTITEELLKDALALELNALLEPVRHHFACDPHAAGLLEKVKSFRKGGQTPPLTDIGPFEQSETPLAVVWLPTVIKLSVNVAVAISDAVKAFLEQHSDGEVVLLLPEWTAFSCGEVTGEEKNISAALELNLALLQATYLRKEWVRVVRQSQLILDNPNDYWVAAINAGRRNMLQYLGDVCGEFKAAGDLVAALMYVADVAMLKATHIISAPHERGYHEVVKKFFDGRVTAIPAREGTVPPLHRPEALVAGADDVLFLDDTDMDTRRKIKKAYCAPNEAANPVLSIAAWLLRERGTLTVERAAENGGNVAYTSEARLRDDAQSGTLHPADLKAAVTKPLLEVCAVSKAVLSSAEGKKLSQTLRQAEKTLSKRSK

[8] = target: T4, Tyrosyl-tRNA synthetase, putative (Trypanosoma cruzi (strain CL Brener)); experiment: Trypanosoma cruzi tyrosyl tRNA synthetase (TcYRS) SOP; type: functional; settings: 30 µM
[9] = target: Chromo domain-containing protein 1 (Saccharomyces cerevisiae (strain ATCC 204508 / S288c) (Baker's yeast)) (UniProt P32657); experiment: ScCHD-1 Enzyme Inhibition Assay; type: functional; settings: 30 µM; further: in the data most compounds retested in dose-response had high values
Chain of Chromo domain-containing protein 1 (Saccharomyces cerevisiae (strain ATCC 204508 / S288c) (Baker's yeast)) (P32657 whole entry, the tested form may be a part): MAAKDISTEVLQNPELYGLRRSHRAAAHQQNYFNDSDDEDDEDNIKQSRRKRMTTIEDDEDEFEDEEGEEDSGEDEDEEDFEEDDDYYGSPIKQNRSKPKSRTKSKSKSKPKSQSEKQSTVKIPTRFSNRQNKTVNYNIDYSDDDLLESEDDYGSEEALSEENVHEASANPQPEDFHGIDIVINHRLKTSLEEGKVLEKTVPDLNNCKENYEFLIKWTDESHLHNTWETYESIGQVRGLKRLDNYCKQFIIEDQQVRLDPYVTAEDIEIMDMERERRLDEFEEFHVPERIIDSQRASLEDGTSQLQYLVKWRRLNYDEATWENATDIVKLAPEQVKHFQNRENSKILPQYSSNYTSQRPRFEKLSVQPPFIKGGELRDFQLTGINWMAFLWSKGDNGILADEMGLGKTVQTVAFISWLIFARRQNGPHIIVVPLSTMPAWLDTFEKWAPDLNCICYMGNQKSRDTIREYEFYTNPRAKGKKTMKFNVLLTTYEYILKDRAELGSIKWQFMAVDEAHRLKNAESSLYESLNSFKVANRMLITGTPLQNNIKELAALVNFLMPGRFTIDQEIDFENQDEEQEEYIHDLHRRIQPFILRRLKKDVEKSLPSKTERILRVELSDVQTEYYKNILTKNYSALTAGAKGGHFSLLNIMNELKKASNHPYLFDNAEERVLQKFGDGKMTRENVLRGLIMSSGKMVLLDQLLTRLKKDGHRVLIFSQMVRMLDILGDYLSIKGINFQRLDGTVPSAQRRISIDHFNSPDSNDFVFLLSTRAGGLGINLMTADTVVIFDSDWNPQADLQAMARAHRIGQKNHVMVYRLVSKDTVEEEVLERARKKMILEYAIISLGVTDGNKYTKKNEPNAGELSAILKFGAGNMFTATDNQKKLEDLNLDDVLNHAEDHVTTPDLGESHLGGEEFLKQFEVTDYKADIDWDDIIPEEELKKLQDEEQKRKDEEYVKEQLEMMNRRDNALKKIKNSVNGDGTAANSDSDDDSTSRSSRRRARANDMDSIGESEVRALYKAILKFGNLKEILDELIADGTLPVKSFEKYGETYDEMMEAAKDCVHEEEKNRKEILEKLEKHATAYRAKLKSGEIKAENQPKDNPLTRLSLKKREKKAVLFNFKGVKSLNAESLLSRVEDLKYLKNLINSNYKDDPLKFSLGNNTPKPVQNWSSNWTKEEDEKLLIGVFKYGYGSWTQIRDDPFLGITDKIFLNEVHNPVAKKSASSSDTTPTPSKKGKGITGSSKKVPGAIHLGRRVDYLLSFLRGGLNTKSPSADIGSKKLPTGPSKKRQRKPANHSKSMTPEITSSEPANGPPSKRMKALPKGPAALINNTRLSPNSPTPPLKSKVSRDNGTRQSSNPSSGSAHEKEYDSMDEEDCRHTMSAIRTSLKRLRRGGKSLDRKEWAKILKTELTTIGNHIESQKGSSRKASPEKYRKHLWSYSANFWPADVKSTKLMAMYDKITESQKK

Chain of Protein translocase subunit SecA (Escherichia coli (strain K12)) (P10408 whole entry): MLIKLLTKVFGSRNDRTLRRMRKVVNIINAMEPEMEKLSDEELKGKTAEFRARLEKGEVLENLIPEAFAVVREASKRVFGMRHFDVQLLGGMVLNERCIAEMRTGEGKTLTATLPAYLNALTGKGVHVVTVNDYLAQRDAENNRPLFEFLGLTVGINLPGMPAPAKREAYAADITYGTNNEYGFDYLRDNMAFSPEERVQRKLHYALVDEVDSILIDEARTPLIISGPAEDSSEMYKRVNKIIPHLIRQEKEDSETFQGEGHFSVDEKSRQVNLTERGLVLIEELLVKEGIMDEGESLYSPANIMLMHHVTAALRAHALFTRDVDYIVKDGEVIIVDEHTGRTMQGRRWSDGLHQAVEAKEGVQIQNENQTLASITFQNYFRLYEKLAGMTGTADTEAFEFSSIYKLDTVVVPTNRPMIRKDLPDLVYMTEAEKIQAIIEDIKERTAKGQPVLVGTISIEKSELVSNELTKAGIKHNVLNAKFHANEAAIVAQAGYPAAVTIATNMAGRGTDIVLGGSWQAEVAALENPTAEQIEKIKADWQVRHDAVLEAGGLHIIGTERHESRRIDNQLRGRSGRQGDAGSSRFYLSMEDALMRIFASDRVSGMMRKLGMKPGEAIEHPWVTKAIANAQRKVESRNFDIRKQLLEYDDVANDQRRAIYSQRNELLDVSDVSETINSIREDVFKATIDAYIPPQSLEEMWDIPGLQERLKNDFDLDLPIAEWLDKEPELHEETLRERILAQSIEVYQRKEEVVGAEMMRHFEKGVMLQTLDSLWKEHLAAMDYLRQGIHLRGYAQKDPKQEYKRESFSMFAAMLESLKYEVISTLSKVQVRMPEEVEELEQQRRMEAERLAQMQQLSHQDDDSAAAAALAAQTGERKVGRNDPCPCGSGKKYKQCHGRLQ

| SMILES | Percent Effect [1] [%] | Percent Effect [2] [%] | Percent Effect [3] [%] | Percent Effect [4] [%] | Percent Effect (Trypanosoma cruzi) [%] | Percent Effect [5] [%] | Percent Effect [6] [%] | Percent Effect (Homo sapiens) [%] | Percent Effect [7] [%] | Percent Effect [8] [%] | Percent Effect [9] [%] |
| --- | --- | --- | --- | --- | --- | --- | --- | --- | --- | --- | --- |
| CCn1nc2c(cc1=O)CN(Cc1nc(N)c3ccccc3n1)CC2 | -5.07 | 5.48 | -62.9 | 1.04 | 3.92 | 3.64 | 14.6 | -3.85 | 2.15 | 12.5 | -7.75 |
| CC(C)NC(=O)C1CN(C(=O)c2ccc(F)cc2)CC12CCOCC2 (stereo unspecified) | -0.326 | 6.67 | 1.28 | -10.8 | -11.8 | -7.22 | 17.4 | -8.73 | 1.06 | 2.56 | -10.5 |
| CNc1cc(CNC(=O)c2ccccn2)nc(-c2ccncc2)n1 | -1.08 | 17.6 | 3.35 | -3.17 | 2.37 | 0.696 | 14.7 | 2.78 | 2.15 | 24.7 | -15.3 |
| CCCOc1ccc(CNC(=O)N2CCC(C(N)=O)C2)cc1 (stereo unspecified) | -0.765 | 22.8 | -8.41 | -9.27 | -2.36 | 2.28 | 5.82 | -21.1 | 4.43 | 13.9 | -2.35 |
| COc1ccnc(N2CCN(C(=O)c3cnn(C)c3C3CC3)CC2)n1 | -5.79 | 10.8 | -3.14 | 28.6 | 3.81 | 0.744 | 6.61 | -9.54 | 4.3 | 16.1 | -13.1 |
| Cn1c(Cn2cccn2)nnc1C1CCCN(c2ccncc2)C1 (stereo unspecified) | -2.64 | 2.7 | -4 | 11.4 | 3.86 | -1.43 | 17.6 | 11.9 | 6.88 | 19.5 | -1.63 |

— ChEMBL document CHEMBL3988442, “University of Dundee, Small-Polar-MMV Screening Library” (2021)
